The nature of assay [1]: P-glycoprotein substrates identified in KB-8-5-11 adenocarcinoma cell line, qHTS therapeutic library screen (AID 1346987). Note: nearly all actives have a fitted effect of over 65% in size. Note: potency is the fitted concentration of half-maximal effect. In outline:
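In this qHTS, P-gp-rich KB-8-5-11 cells received library compounds across a concentration range. Viability was quantified by luminescence after 72 h at 37 degree C.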
In general terms: In qHTS, concentration-response curves come from the screen itself.

The nature of assay [2]: NS1 protein of Zika virus - qHTS assay to identify small molecule inhibitors in human HEK 293 cells (AID 1347053). Note: nearly all actives have a fitted effect of over 55% in size. Note: potency is the fitted concentration of half-maximal effect. The essentials: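 TR-FRET signal from two anti-ZIKV NS1 antibodies quantified NS1 in HEK 293 cells 24 h after MR766 infection at MOI = 0.5; compounds were added 1 h before virus. Uninfected cells and infected cells defined the NS1 normalization range.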
Assay [3] can be described thus: qHTS of pediatric cancer cell lines to identify multiple opportunities for drug repurposing: Primary screen for TC32 cells (AID 1347089). Note: nearly all actives have a fitted effect of over 60% in size. The essentials: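 TC32 cells, 500-1,000/well in growth medium, compound-treated 48 h at 37 °C; viability from CellTiter-Glo luminescence. Primary screen: MIPE 11-point (0.78 nM–46 µM final), NPC 8-point (0.59 nM–46 µM final); confirmatory at 11-point dilutions.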

A short description of assay [4]: qHTS of pediatric cancer cell lines to identify multiple opportunities for drug repurposing: Primary screen for DAOY cells (AID 1347090). Note: nearly all actives have a fitted effect of over 55% in size. Note: potency is the fitted concentration of half-maximal effect. The essentials: (§1)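 Cell viability, CellTiter-Glo luminescence; 500-1,000 cells/well, 8- or 11-point titration, 48 h compound exposure at 37 degrees C, 5% CO2. Controls: DMSO neutral, bortezomib 2.3 µM final as positive.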
Assay [5] can be described thus: qHTS of pediatric cancer cell lines to identify multiple opportunities for drug repurposing: Primary screen for SK-N-MC cells (AID 1347093). Note: potency is the fitted concentration of half-maximal effect. The essentials: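 Metabolically active cells were quantified by ATP-dependent luminescence (CellTiter-Glo, 15 min at room temperature) following 48 h treatment. Cells had been plated at 500-1,000 per well and settled for 5 h beforehand.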

Assay [6] in a line: qHTS of pediatric cancer cell lines to identify multiple opportunities for drug repurposing: Primary screen for BT-37 cells (AID 1347094). Note: potency is the fitted concentration of half-maximal effect. In outline: (§2)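 Following a 5-hour attachment period, cells at 500-1,000/well received compounds and were cultured for 48 hours. CellTiter-Glo was added and luminescence read to estimate viable, metabolically active cells.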
Assay [7] is described as follows: qHTS of pediatric cancer cell lines to identify multiple opportunities for drug repurposing: Primary screen for NB-EBc1 cells (AID 1347095). Note: potency is the fitted concentration of half-maximal effect. In outline:
as §2

The nature of assay [8]: qHTS of pediatric cancer cell lines to identify multiple opportunities for drug repurposing: Primary screen for U-2 OS cells (AID 1347096). Note: nearly all actives have a fitted effect of over 50% in size. Note: potency is the fitted concentration of half-maximal effect. The essentials:
(§3)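 Cells (500-1,000/well) rested 5 h, then received compounds for 48 h; metabolically active cells were measured by CellTiter-Glo luminescence. Final concentrations spanned up to 46 µM (MIPE, 11-point) or 0.59 nM-46 µM (NPC, 8-point) in primary screens, 11-point in follow-ups.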

A short description of assay [9]: qHTS of pediatric cancer cell lines to identify multiple opportunities for drug repurposing: Primary screen for Saos-2 cells (AID 1347097). Note: nearly all actives have a fitted effect of over 40% in size. Note: potency is the fitted concentration of half-maximal effect. The essentials:
as §2

A short description of assay [10]: qHTS of pediatric cancer cell lines to identify multiple opportunities for drug repurposing: Primary screen for A673 cells (AID 1347092). Note: nearly all actives have a fitted effect of over 45% in size. Note: potency is the fitted concentration of half-maximal effect. In outline: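 A673 cells (500-1,000 cells/well) were treated 48 hours at 37 degrees C with compounds at 11-point (0.78 nM to 46 µM) or 8-point (0.59 nM to 46 µM) dilutions. Viability read by CellTiter-Glo luminescence; concentration-response curves fitted.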

Assay [11] in a line: qHTS of pediatric cancer cell lines to identify multiple opportunities for drug repurposing: Primary screen for NB1643 cells (AID 1347099). Note: nearly all actives have a fitted effect of over 50% in size. Note: potency is the fitted concentration of half-maximal effect. In outline:
as §2

Assay [12] in a line: qHTS of pediatric cancer cell lines to identify multiple opportunities for drug repurposing: Primary screen for SJ-GBM2 cells (AID 1347091). Note: potency is the fitted concentration of half-maximal effect. The essentials:
as §1

The nature of assay [13]: qHTS of pediatric cancer cell lines to identify multiple opportunities for drug repurposing: Primary screen for SK-N-SH cells (AID 1347098). Note: nearly all actives have a fitted effect of over 65% in size. Note: potency is the fitted concentration of half-maximal effect. In outline: as §3

Where “and” joins values, the source holds several entries; their conditions need not be identical. Equal entries are not always repeated. Results filed as inconclusive are left out. Calls of active or inactive are those of the source. Calls come from the whole dose curve; as a rule, active = well fitted curve in the direction sought with a large enough effect; inconclusive = small, poorly fitted or top-dose-only effect, or another doubt; inactive = no such curve, though single readings can be large; an effect the other way counts as inactive or inconclusive.

Take `CON=C(C(=O)N[C@@H]1C(=O)N2C(C(=O)OCOC(=O)C(C)(C)C)=C(C=Cc3scnc3C)CS[C@H]12)c1csc(N)n1`: the Potency entry in assay [1], in [2], in assay [3], in assay [4], in [6] and in assay [7] was “inactive” throughout. The Potency result in [8] and in [9] was “inactive” throughout. For the same compound, the Potency in [5] is 18.7 µM (active).
For `CC(=O)Oc1cc2c(s1)CCN(C(C(=O)C1CC1)c1ccccc1F)C2` (stereo unspecified), the Potency result in assay [1], in [2] and in assay [3] was “inactive” in each case. The Potency in [4] is 1.48 µM (active); in assay [10] it was 1.48 µM (active); in assay [5], 1.32 µM (active); in assay [6] it was 1.09 µM (active); in assay [7], 3.72 µM (active).
`Cn1cc(C=C2C(=O)Nc3cccnc32)c2ccccc21`: the Potency result in assay [1], in [2], in assay [3], in assay [4], in assay [6] and in [7] was “inactive” each time. The Potency result in [8], in assay [9] and in assay [11] was “inactive” in each case.
`Cc1ccc(C(=O)Nc2cccc(C(F)(F)F)c2)cc1Nc1nc(-c2cccnc2)nc2c1cnn2C`: the Potency entry in assay [1], in assay [3] and in [13] was “inactive” throughout. Also, the Potency in assay [2] is 14.8 µM (active); in [12], 7.43 µM (active); in assay [10], 9.35 µM (active); in assay [5], 9.35 µM (active); in assay [6], 24.3 µM (active); in [7], 8.33 µM (active). The Potency in assay [11] was 7.43 µM (active).
In the case of `O=C1C(Cl)=C(NCCN2CCOCC2)C(=O)c2ncccc21`, the Potency in [1] is 20.9 µM (active); in assay [2], 9.35 µM (active); in assay [4], 11.8 µM (active); in assay [12] it was 6.62 µM (active); in assay [10], 1.87 µM (active); in [5] it was 7.43 µM (active). Besides, the Potency in [6] was 3.43 µM (active); in assay [7], 4.69 µM (active); in assay [8] it was 5.9 µM (active); in [9], 2.35 µM (active); in assay [13], 7.64 µM (active); in assay [11], 9.35 µM (active).
For the compound `CC(C)C(=O)Nc1ncc(-c2cc(C(F)F)nn2-c2c(Cl)cccc2Cl)s1`, the Potency is 23.1 µM (active) in assay [1]; 13.2 µM (active) in assay [2]; 20.9 µM (active) in [12]; 16.6 µM (active) in assay [7]; 18.7 µM (active) in assay [9]. The Potency entry in assay [3] was “inactive”.
For `NC(=O)NN=Cc1ccc([N+](=O)[O-])o1`, the Potency result in assay [1], in assay [2], in assay [3], in [12], in assay [5] and in assay [6] was “inactive” throughout. In addition, the Potency entry in assay [7], in assay [8], in assay [9] and in assay [13] was “inactive” in each case.
As to `COc1ccc(-c2oc3c(CC=C(C)C)c(OC4O[C@H](CO)[C@@H](O)[C@H](O)[C@@H]4O)cc(O)c3c(=O)c2OC2O[C@@H](C)[C@H](O)[C@@H](O)[C@@H]2O)cc1` (stereo partly specified), the Potency was 23.5 µM (active) in [1]; 18.7 µM (active) in [2]; 10.5 µM (active) in assay [5]; 23.5 µM (active) in [7]; 26.4 µM (active) in assay [9]; 20.9 µM (active) in [11]. Further, the Potency entry in assay [3] was “inactive”.
Regarding `O=c1cc(-c2ccccc2)oc2cc(O)c(O)c(O)c12`, the Potency entry in [1], in [2], in assay [3], in assay [12], in [10] and in [5] was “inactive” each time. Also, the Potency entry in assay [7] and in assay [13] was “inactive” throughout. Further, in assay [9], the Potency was 18.7 µM (active).
Consider `CN(C[C@@H]1COCCO1)S(=O)(=O)Nc1ccc2ccc3ncc(-c4cnn(C)c4)cc3c(=O)c2c1`, for which the Potency was 18.7 µM (active) and 18.4 µM (active) in assay [1]; 0.372 µM (active) in assay [12]; 7.43 µM (active) in assay [10]; 2.96 µM (active) in assay [5]; 7.43 µM (active) in assay [7]. Besides, the Potency result in [2] and in assay [3] was “inactive” each time.
With `C[C@]12CCC3c4ccc(O)cc4CCC3C1CCC2=O` (stereo partly specified), the Potency entry in [1], in assay [2], in assay [3], in assay [5], in [6] and in assay [7] was “inactive” in each case. Further, the Potency entry in assay [8] and in assay [13] was “inactive” each time.
`CCn1c(C(=O)N(C2CC2)C2CC2)cc2c3c(ncn3C)c(Nc3cc(C)n(C)n3)nc21`: the Potency result in assay [1], in [2], in [3], in assay [6], in [7] and in assay [8] was “inactive” throughout.

(Values after PubChem BioAssay (NCATS).)
